Calls of active or inactive are those of the source. How the source made its calls: active means hit-call score of the fitted dose curve at least 0.9, where 1 is the maximum; inactive means score below 0.9.
Tests used:
[1] = CCTE_Harrill_HTTr_Apoptosis_DMEM_12hr: (Pilot) CCTE's 12-hour Apoptosis Assessment for the High-Throughput Transcriptomics (HTTr) Platform, in MCF-7 cells cultured in DMEM + 10% fetal bovine serum, Harrill Lab (AID 2283982)
How it was run: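 Caspase-3/7 activity was measured by high-content imaging (CellEvent Caspase 3/7 Green) after a 12-hour exposure of MCF-7 cells grown in DMEM with 10% FBS. Eight-point concentration series, fitted bidirectionally against vehicle.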

[2] = CCTE_Harrill_HTTr_Apoptosis_DMEM_24hr: (Pilot) CCTE's 24-hour Apoptosis Assessment for the High-Throughput Transcriptomics (HTTr) Platform, in MCF-7 cells cultured in DMEM + 10% fetal bovine serum, Harrill Lab (AID 2283983)
Source text: This is a cell-based assay that evaluates apoptosis using high content imaging to evaluate activation of caspase-3/7 using the CellEvent Caspase 3/7 Green detection reagent in 384-well format.One of seven assay components measured from the CCTE_Harrill_HTTr_Apoptosis assay. This was part of a pilot experiment. This is a cell-based assay that evaluates apoptosis in MCF-7 cells cultured in DMEM + 10% fetal bovine serum. High content imaging is used to evaluate activation of caspase-3/7 using the CellEvent Caspase 3/7 Green detection reagent. Measurements are taken at 24 hours after chemical dosing in 384-well format.The assay component endpoint CCTE_Harrill_HTTr_Apoptosis_DMEM_24hr was analyzed with bidirectional fitting relation to DMSO as the negative control and baseline of activity. Using a type of viability reporter, gain-of-signal activity can be used to evaluate activation of caspase-3/7 using the CellEvent Caspase 3/7 Green detection reagent to understand changes in apoptosis. To generalize the intended target to other relatable targets, this assay endpoint is annotated to cell cycle, where the subfamily is apoptosis.
Chemicals were tested in MCF7 cells in an eight point dilution series with a twenty-four hour exposure duration.

[3] = CCTE_Harrill_HTTr_Apoptosis_PRF_DMEM_6hr: (Pilot) CCTE's 6-hour Apoptosis Assessment for the High-Throughput Transcriptomics (HTTr) Platform, in MCF-7 cells cultured phenol red-free DMEM + 10% charcoal-stripped fetal bovine serum, Harrill Lab (AID 2283984)
How it was run: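 Caspase-3/7 activity (CellEvent Green) read by high-content imaging 6 h after dosing, eight concentrations. Cells: MCF-7, phenol red-free DMEM with 10% charcoal-stripped serum. Curves fit both directions against DMSO.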

[4] = CCTE_Harrill_HTTr_Apoptosis_PRF_DMEM_12hr: (Pilot) CCTE's 12-hour Apoptosis Assessment for the High-Throughput Transcriptomics (HTTr) Platform, in MCF-7 cells cultured in phenol red-free DMEM + 10% charcoal-stripped fetal bovine serum, Harrill Lab (AID 2283985)
How it was run: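 Caspase-3/7 activity by CellEvent Green high content imaging after 12 h compound exposure (eight concentrations) in MCF-7 grown in phenol red-free DMEM plus 10% charcoal-stripped serum; DMSO as baseline.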

[5] = CCTE_Harrill_HTTr_Apoptosis_PRF_DMEM_24hr: (Pilot) CCTE's 24-hour Apoptosis Assessment for the High-Throughput Transcriptomics (HTTr) Platform, in MCF-7 cells cultured in phenol red-free DMEM + 10% charcoal-stripped fetal bovine serum, Harrill Lab (AID 2283986)
How it was run: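 Eight concentrations tested for 24 h on MCF-7 grown in charcoal-stripped serum, phenol red-free DMEM. High content imaging of CellEvent Caspase 3/7 Green signal gives apoptosis read-out, fitted both ways relative to DMSO.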

Measured: outcome

CCC(C)(c1ccc(O)cc1)c1ccc(O)cc1
inactive: all assays above

CC(C)(c1ccccc1)c1ccc(O)cc1
inactive: all assays above

Source: PubChem BioAssay (EPA / NIEHS)
